High-throughput results from PubChem.
Shown are actives, neighbours in structure and some others; about 20% of the full set was active somewhere.
HCMV inh = human cytomegalovirus inhibition; HFF cells, HCMV-luciferase reporter, 72 h; active compounds read low; activity change, negative = inhibition, % at 57.5 µM; hit rate 4.5% among 410,000; in the data active means activity change below about -60%; inconclusive means no clear call, values can overlap the other calls; inactive means above about -39%; further: on the % scale 0 is the no-effect control and ±100 the full control effect
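Two-dose cell screen: HFF monolayers treated with compounds and infected with luciferase-expressing HCMV at 1 PFU/cell, 72 h at 37C, then lysed for luciferase measurement.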
Cycloheximide cs = affects cycloheximide protein synthesis inhibition readout, counter-screen. cell reporter, cycloheximide protein synthesis inhibition counterscreen. max response, %. AID 2314. hit rate 12% among 300,000; in the data active means max response mostly above about 13%, no sharp cut-off; inactive means mostly below about 14%; further: read at 38.3 µM for the half of the compounds with a filed dose; 0% is about no effect
Pf growth 96h = P. falciparum growth inhibition at 96 hour, primary screen for plastid delayed-death inhibitors; P. falciparum luciferase reporter growth, 96 h; Potency, µM (series often up to 28.7 µM), without a hit: top-dose activity change, negative = inhibition, actives largely listed as inhibitors; hit rate 6.9% among 320,000; AID 504834; further: potency means the concentration at half of the fitted maximal effect; on the % scale 0 is the no-effect control and ±100 the full control effect
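Erythrocytes infected with luciferase-expressing P. falciparum were dispensed at 2% hematocrit and 0.05% parasitemia (final), then incubated with compounds 96 hours at 37 C in 5% CO2. Luminescence after detection reagent addition reported growth.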
Pf growth 48h = inhibits P. falciparum growth in the first generation, 48 h; P. falciparum luciferase growth in erythrocytes, 48 h; Potency, µM (highest dose often 28.7 µM), without a hit: top-dose activity change, negative = inhibition, actives largely listed as inhibitors; hit rate 5.9% among 310,000; further: potency means the concentration at half of the fitted maximal effect; on the % scale 0 is the no-effect control and ±100 the full control effect
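Compounds are pin-transferred into medium, infected erythrocytes (2% hematocrit, 0.1% parasitemia final) are added, and plates sit one parasite generation at 37 C in 5% CO2. Detection reagent is then added and luminescence measured.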
Shiga inhibitor = inhibitors of Shiga toxin in Vero cells. AID 2315. Vero cells, Shiga toxin protein synthesis inhibition reporter. hit rate 9.2% among 290,000. inhibition, % at 38.7 µM; in the data active means inhibition mostly above about 28%, no sharp cut-off; inactive means mostly below about 43%; further: 0% is about no effect
* marks the source's active call; other numbers are inactive results; ? = inconclusive; . = no result given; [ ] = remark or other dose. Unless noted, the call rests on the fitted dose curve; in most records, active means well fitted inhibition curve with a large enough effect; inconclusive means small, poorly fitted or top-dose-only effect, or another doubt; inactive means no such curve, though single readings can be large or run the other way.

SMILES	HCMV inh	Cycloheximide cs	Pf growth 96h	Pf growth 48h	Shiga inhibitor
CCCCC1=CC2=CC(=O)C(C)(OC(=O)CC)C(=O)C2=CN1c1ccc(OC)cc1 (stereo not given)	18	0	9.3µM*	12µM*	-5
CCOc1ccc(NC(=O)CN(c2ccc(OC)cc2)S(C)(=O)=O)cc1	100	98*	.	102%	121*
CCCSCC(=O)Nc1ncc2c(n1)-c1ccccc1CC2	-95*	9	38%	446%	25
CC(=O)c1ccc(N2C(=O)N(Cc3ccccc3C#N)c3ccccc3S2(=O)=O)cc1	-28	.	.	.	.
C=C1CCN([C@@H](C)C(=O)NCc2ccc(Cl)cc2)S(=O)(=O)c2ccccc21	-21	-3	?	?	-4
COc1ccc(C(=O)NCCn2cc(SCc3c(F)cccc3Cl)c3ccccc32)cc1	0	.	.	.	.
CCOc1ccccc1NC(=O)c1cc(CC(C)C)oc1C	?	2	-10%	10µM*	9
O=C(c1c(F)cccc1F)N1CCN(c2ncccn2)CC1	16	-2	.	7%	-23
CCOc1ccc(NC(=O)CN(C)C(=O)CC2CCCCC2)cc1OCC	-68*	.	?	?	.
Cc1ccc(NC(=O)CSc2nnc(COc3ccc(C#N)cc3)n2-c2ccccc2)cc1C	-13	-6	10µM*	?	-6
O=C(c1ccc(CS(=O)Cc2ccc(Cl)cc2)o1)N1CCN(C2CCCCC2)CC1 (stereo not given)	14	.	.	.	.
CCCN(CCC)S(=O)(=O)c1cccc(-c2csc(C)n2)c1	?	-1	?	10µM*	-7
CCN(CC)S(=O)(=O)c1cc(NC(=O)C2CC(=O)N(Cc3ccccc3)C2)ccc1Cl (stereo not given)	-63*	.	?	10µM*	.
O=C(CCCn1c(=O)c2cccn2c2cccnc21)NCc1ccccc1Br	-12	.	.	.	.
O=C(Nc1cccc2ccccc12)c1ccc2sc([C@H]3C[C@H](O)[C@@H](CO)O3)nc2c1	-25	.	.	.	.
COc1ccc(S(=O)(=O)c2c(O)c(C)cc(NC(=O)c3ccccc3)c2C(C)C)cc1	-63*	.	.	.	.
CCCCN1C(=O)c2ccc(C(=O)OCC(=O)NCCc3ccc(S(N)(=O)=O)cc3)cc2C1=O	30	.	.	.	.
CCCCn1c(-c2ccccc2)nc2c(=O)n(C)c(=O)[nH]c21	-2	1	0%[5.75 µM]	13%	13
CC1=Nc2ccccc2N=C(NC(=O)CSC(=S)N2CCCCC2)C1c1ccccc1 (stereo not given)	10	6	?	13µM*	22
Cc1cc(C)n2c(Nc3ccccc3C)c(-c3cccs3)nc2n1	-4	.	.	.	.
CN1CCN(S(=O)(=O)c2ccc(Cc3ccc(S(=O)(=O)N4CCN(C)CC4)cc3)cc2)CC1	-29	-4	12µM*	?	2
CCCCOC(=O)Nc1cccc(C(C)=O)c1	12	23*	0%	56%	72*
Cc1cc2c(=O)n(C)c(SCC(=O)Nc3ccccc3)nc2s1	-61*	22*	38%	?	55*
Cn1nc(C(=O)NCc2ccccc2)c2c1-c1ccccc1S(=O)(=O)C2	-17	15	79%	0%	-3
Cc1ccc(/C=N/NC(=O)c2n[nH]c3c2CCCC3)cc1	-75*	32*	68%	80%	53*
SMILES	HCMV inh	Cycloheximide cs	Pf growth 96h	Pf growth 48h	Shiga inhibitor
Cc1cccc(C)c1NC(=O)C1(C)CSCC(=O)N1Cc1cccc(C(F)(F)F)c1 (stereo not given)	-1	.	.	.	.
CC(=O)OC1N=C(c2ccccc2)c2ccccc2NC1=O (stereo not given)	-19	0	15µM*	-25%	-6
CCN(Cc1nc2ccccc2c(=O)[nH]1)C(=O)c1cccc(OCc2c(C)noc2C)c1	-100*	.	?	6.6µM*	.
Cc1cc(NC(=O)Nc2nnc(N3CCCCC3)s2)ccc1Br	24	.	.	.	.
COCCOc1nc2ccccc2nc1C	8	-3	23%	-13%	12
CC(C)(C)C(=O)Nc1ccc2nc(SCc3ccccc3)sc2c1	-13	.	.	.	.
COc1cc(F)cc(-c2ccc3c(c2)c(C#Cc2ccsc2)c(-c2cc(OC)cc(OC)c2)n3C)c1	-1	.	.	.	.
CN1C(=O)C(C(=O)Nc2ccccc2F)c2ccccc21 (stereo not given)	-9	-5	4%	16%	20
CCN(CC)c1ccc2c(C)c(Cl)c(=O)oc2c1	0	10	?	2%	24
CCOC(=O)c1c(NC(=S)NC)sc2c1CC(C)(C)SC2	-15	-5	-102%	4.1µM*	-9
CNC(=O)N(O)C1N(/N=C/c2ccccc2O)C(=S)SC1(C)C (stereo not given)	0	15*	63%	-9%	28
Cc1cccc(NC(=O)CN2C(=O)N/C(=C\c3ccc(-c4cccc(C(=O)O)c4)o3)C2=O)c1	0	54*	-11%	30%	174*
Cc1ccc2c(CN3CCN(S(=O)(=O)c4ccc5c(c4)OCCO5)CC3)cc(=O)oc2c1C	-78*	-2	?	9.3µM*	-5
COC(=O)c1ccc(CNC(=O)COC(=O)c2ccc(N(C)C)cc2)cc1	-66*	5	-2%	-3%	-9
CCOc1cc(C(=S)N2CCOCC2)ccc1OS(=O)(=O)c1ccccc1[N+](=O)[O-]	?	16	5.9µM*	?	28
Cc1cc(C)n(C(=O)CNc2ccc(C)c(C)c2)n1	-11	32*	458%	6%	29
CC1(C)CC(C)(c2ccc(O)cc2O)N(c2cccc(Cl)c2)C(=S)N1 (stereo not given)	85	-4	?	4.1µM*	-6
CCOc1ccc(N2C(=O)Cc3ccccc3C2=O)cc1	?	-2	1%	-5%	-12
CC(C)C(CCNCc1ccccn1)c1ccc(Cl)cc1 (stereo not given)	?	-3	?	?	3
Cc1cccc(N2CCN(C(=O)CCC(=O)N3Cc4ccccc4Oc4ncccc43)CC2)c1C	-94*	3	?	?	3
O=C(O)C(Cc1ccccc1)N1C(=O)c2ccccc2C1=O (stereo not given)	-1	-5	15µM*	.	-3
O=C(Nc1ccc(S(=O)(=O)N2CCCCCC2)cc1)c1ccc(Br)o1	?	13	20%	?	19
CC(C)Cc1nc2oc3c(NCc4cccnc4)ncnc3c2c2c1CCC2	-29	-2	?	?	-19
COc1ccc(OC(=O)c2cccc([N+](=O)[O-])c2)c(C(=O)/C=C/c2cccs2)c1	29	19*	.	.	17
CCOC(=O)C1CCN(c2nc3ccccc3nc2Cl)CC1	-2	.	.	.	.
CN1CCN(c2ccc(NC(=O)c3ccc4ccccc4c3)cc2)CC1	-15	31*	-41%	-19%	85*
COc1ccccc1NC(=S)N1CCN(Cc2ccccc2)CC1	?	-3	41%	-27%	-11
COc1ccc(C2c3ccc(O)cc3Oc3ncn(Cc4ccccc4)c(=N)c32)cc1OC (stereo not given)	-27	-2	?	12µM*	2
